Measurements as given in PubChem BioAssay (NCATS).
Results filed as inconclusive are left out. A call without a number means that no potency is given here. The source made the active and inactive calls. Calls follow the shape of the dose curve; as a rule, active = well fitted inhibition curve with a large enough effect; inconclusive = small, poorly fitted or top-dose-only effect; inactive = no such curve, though single readings can be large or run the other way.

Molecular target: Retinaldehyde dehydrogenase 3 (Homo sapiens) (UniProt P47895)
Test: qHTS for Inhibitors of the Aldehyde Dehydrogenase Family (ALDH1A3) Primary screen (AID 2061315)
Conditions: ALDH inhibition qHTS; series mostly up to 56 µM

Structure (SMILES) | Potency
CC1CCCC(O)CC(=O)c2c(O)cc(O)cc2CC(=O)O1 (stereo not given) | inactive
Cc1noc(=O)c2ccc(NC(=O)C(O)(CC(C)(C)c3cccc4c3OCC4)C(F)(F)F)cc12 (stereo not given) | inactive
C[C@@H]1O[C@@H](O[C@H]2CC[C@@]3(C)C(CC[C@]4(C)C3CC=C3[C@@H]5CC(C)(C)CC[C@]5(C(=O)O[C@@H]5O[C@H](CO)[C@@H](O)[C@H](O)[C@H]5O)CC[C@]34C)[C@]2(C)CO)[C@H](O)[C@H](O[C@@H]2O[C@H](CO)[C@@H](O)[C@H](O)[C@H]2O)[C@H]1O (stereo not given in full) | inactive
C=C1CCC2[C@](C)(CCC[C@]2(C)C(=O)O)[C@H]1CC/C(C)=C/C(=O)OC (stereo not given in full) | inactive
CC(C)(C)Oc1ccc(OCC2Cc3ccccc3CN2C(=O)c2cccc3ccccc23)cc1 (stereo not given) | inactive
